# Bioassay records deposited in PubChem BioAssay by National Center for Advancing Translational Sciences (NCATS).
# GLP-1R agonist – activates the human GLP-1 receptor. 380,000 compounds, 0.007% hits. Potency, µM (top dose mostly 45.6 µM), inactives show top-dose activation, hits mostly activators. HEK293 GLP-1R CRE-luciferase, luminescence, 4-6 h; cells express a hypersensitive GLP-1R form. P43220; note: potency is the fitted concentration of half-maximal effect; % of control where 0% means no effect
# Target sequence (P43220 whole entry, looked up): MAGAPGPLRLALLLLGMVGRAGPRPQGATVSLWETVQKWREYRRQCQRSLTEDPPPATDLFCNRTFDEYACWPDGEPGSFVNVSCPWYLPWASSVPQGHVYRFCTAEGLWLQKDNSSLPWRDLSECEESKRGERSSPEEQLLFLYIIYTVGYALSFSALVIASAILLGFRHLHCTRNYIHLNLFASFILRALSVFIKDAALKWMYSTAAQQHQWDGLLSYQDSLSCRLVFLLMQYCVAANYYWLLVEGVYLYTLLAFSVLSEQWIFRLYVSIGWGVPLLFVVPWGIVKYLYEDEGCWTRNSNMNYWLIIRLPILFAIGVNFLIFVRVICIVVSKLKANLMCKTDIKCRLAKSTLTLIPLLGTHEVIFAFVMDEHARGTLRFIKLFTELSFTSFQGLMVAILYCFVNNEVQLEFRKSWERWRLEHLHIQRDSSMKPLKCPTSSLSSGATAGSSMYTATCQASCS
# LDHA inh – LDHA (human) enzyme inhibition; 480,000 compounds, 0.15% hits; AID 1347041; purified LDHA, NADH/diaphorase-resazurin fluorescence; hits give low values; P00338; activity change, % (values are at about 110 or 230 µM); in the data active = activity change below about -30%; inconclusive = mostly about -25% to -30%;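 note: plate controls were DMSO wells for no effect and wells without enzyme for full effect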
#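 Human LDH5 at 2 nM final in Tris HCl pH 7.4 with 0.06 mM NADH and 0.2 mM pyruvate, reacted 5 minutes at room temperature. Remaining NADH coupled via diaphorase/resazurin; resorufin fluorescence read at 0 and 20 minutes, normalized to enzyme-free and DMSO wells.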
# p53 reactivator – re-activators of mutant p53; 320,000 compounds, 0.063% hits; Potency, µM (titrated, usually from 92.2 µM), without a hit: at the top dose activity change, positive = activation, actives largely listed as activators; H1299 p53-A138V BP100-luciferase reporter, luminescence, 24 h; note: potency is the fitted concentration of half-maximal effect; % of control where 0% means no effect; nearly all actives have a fitted effect of over 45% in size
#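 p53-null H1299 cells stably carrying temperature-sensitive p53-A138V and a BP100-luciferase reporter were pinned with compounds (4-point, 1:5 series) and held 24 hrs at 37 deg C. Luminescence was read 10 min after detection reagent.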
# HEK293 tox – cytotoxicity counter-screen for GLP-1 receptor inverse agonists | Potency, µM (titrated, usually from 38.3 µM), without a hit: top-dose activity change, negative = inhibition, hits mostly inhibitors | HEK293 cAMP-luciferase reporter cells, luminescence, 24 h | 410,000 compounds, 0.13% hits;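 note: loss of luciferase light is scored as toxicity; potency is the fitted concentration of half-maximal effect; % is set by controls: 0 for no effect and ±100 for the full control effect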
#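 Here, cytotoxicity is scored as loss of luminescence. The MLSMR collection was tested on cells seeded in medium containing 10% Nu serum, with a 24 hr compound exposure preceded by 12 hours of culture.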
# GLP-1R inv ag – GLP-1 receptor (human) inverse agonism; P43220; HEK293 GLP-1R CRE-luciferase, luminescence, 24 h; GLP-1R form is constitutively active; Potency, µM (highest dose often 38.3 µM), for inactives: at the highest dose activity change, negative = inhibition, hits mostly inhibitors; 410,000 compounds, 1.6% hits; AID 624417; note: potency is the fitted concentration of half-maximal effect; % is set by controls: 0 for no effect and ±100 for the full control effect; nearly all actives have a fitted effect of over 55% in size
#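 Inverse agonists were sought by their lowering of basal cAMP reporter luciferase output in HEK293 cells stably carrying constitutively active human GLP-1R, after 24 h compound treatment.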
# ClpP mod – qHTS Assay for Activators of ClpP; ATP-dependent Clp protease proteolytic subunit (Bacillus subtilis (strain 168)), P80244; purified B. subtilis ClpP, FRET peptide cleavage, 20 min; Potency, µM (titrated, usually from 57.5 µM), for inactives: top-dose activity change, negative = active; 340,000 compounds, 1.9% hits; AID 651965, 2013; active = well fitted falling curve with a large enough effect; inconclusive = small, poorly fitted or top-dose-only effect; inactive = no such curve, though single readings can be large or run the other way; note: potency is the fitted concentration of half-maximal effect; the source files actives as falling curves though it sought activators and does not explain the sign; nearly all actives have a fitted effect of over 65% in size
# Target sequence (P80244 whole entry, looked up): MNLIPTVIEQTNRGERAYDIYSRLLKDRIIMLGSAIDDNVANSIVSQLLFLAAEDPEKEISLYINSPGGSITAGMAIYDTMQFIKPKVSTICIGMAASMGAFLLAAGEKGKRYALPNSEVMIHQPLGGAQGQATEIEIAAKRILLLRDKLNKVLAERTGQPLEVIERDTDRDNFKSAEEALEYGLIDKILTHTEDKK
#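 ClpP 10 microg/mL final, pH 8 Tris/KCl buffer with BSA, glycerol, Tween-20; compound pinned in; FRET-FV substrate; RT 20 min; Ex320/Em430; ΔFRET vs ADEP 5.8 microM, DMSO, no enzyme.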
# * hit, by the source's call; ? = inconclusive; . = no result given; [ ] = another dose, or the depositor's remark. Shown are actives, neighbours in structure and some others; about 2.9% of the full set was active somewhere. Unless noted, calls come from the whole dose curve; as a rule, active = well fitted curve in the direction sought with a large enough effect; inconclusive = small, poorly fitted or top-dose-only effect, or another doubt; inactive = no such curve, though single readings can be large; an effect the other way counts as inactive or inconclusive.
SMILES,GLP-1R agonist,LDHA inh,p53 reactivator,HEK293 tox,GLP-1R inv ag,ClpP mod
Cc1ccc(O)c(NC(=O)c2ccccc2-c2ccccc2C(=O)O)c1,2%,-11,1%,0%,-1%,25µM*
C=C(C)c1cccc(C(C)(C)NC(=O)NC2CC(C)(C)NC(C)(C)C2)c1,3%,0,0%,-10%,?,-1%
COc1ccccc1Oc1ncnc2c1cnn2-c1ccccc1,7%,-7,-6%,4%,-19%,.
CC(=O)Nc1ccc(S(=O)(=O)NCCC(=O)OCc2ccccc2F)cc1,-2%,3,1%,3%,11%,0%
Fc1ccc2c(-c3cccc(C(F)(F)F)c3)c(-c3ccccc3)ncc2c1,12%,0,-8%,-1%,?,?
CCOC(=O)N/N=C/c1cn(CCCOc2ccccc2)c2ccccc12,14%,-5,20%,19%,8.9µM*,28µM*
Cc1ccc(N(Cc2cc(=O)[nH]c3ccccc23)C(=O)CCl)c(C)c1,-4%,-4,-13%,-26%,5.6µM*,.
O=C(c1ccoc1)N1CCC2(CC1)Oc1ccc(Cl)cc1C(=O)C21CC(c2cccnc2)=NO1 (configuration not stated),-5%,-4,-2%,-5%,17%,-6%
Cc1ccc(C)c(C(=O)OCC(=O)NC2CCC(C)CC2)c1 (configuration not stated),.,-2,.,.,.,.
Clc1ccc(N2CCN(c3ncnc4nc[nH]c34)CC2)cc1Cl,.,-31*,.,.,.,.
O=C(CNc1cccc(S(=O)(=O)N2CCOCC2)c1)Nc1cccc(Br)c1,1%,-1,-7%,-7%,?,28µM*
O=C(CN1c2ccccc2Sc2ccccc21)N/N=C/c1ccccc1,-1%,0,3%,-2%,?,2%
N=C1S/C(=C\c2ccco2)C(=O)N1c1nccs1,-3%,0,3%,-42%,1µM*,0%
CC1(C)Cc2c(c(=S)nc(-c3ccccc3)n2CCN2CCOCC2)CO1,-15%,-8,2%,3%,2%,0%
Cc1ccc(-c2csc(N3CCC[C@@H]3C(=O)NCCn3c(C(F)(F)F)nc4ccccc43)n2)cc1,-5%,0,.,-5%,?,1%
COc1ccc(C(=O)NNC(=O)C2CC=CCC2)cc1 (configuration not stated),0%,-3,.,-1%,8%,?
Cc1cc(-c2ccccc2)nc(N2CCN(c3ccccn3)CC2)n1,-2%,-10,1%,11%,15%,50%
Cc1ccc2c(=O)cc(C(=O)N(Cc3ccccc3Cl)C3CCS(=O)(=O)C3)oc2c1C (configuration not stated),.,1,.,.,.,.
CC1CCN(c2nc3ccc(C(=O)NC(C)C)cc3s2)CC1,.,1,.,6%,5µM*,-14%
CCOC(=O)c1ccc(-c2c(-c3ccccc3OC)sc3ccc(OC)cc23)cc1F,-2%,2,0%,17%,11µM*,?
O=C(O)c1ccc(NS(=O)(=O)c2ccc(Cl)c(C(=O)Nc3ccccc3)c2)cc1,10%,-5,-3%,3%,6%,-1%
Cc1ccc(/C=N/NC(=O)CSc2nc3ccccc3n2Cc2ccc(Cl)cc2)o1,-9%,2,-7%,-23%,10µM*,0%
O=C(O)C1C2CCC(C2)C1C(=O)Nc1cccc([N+](=O)[O-])c1 (configuration not stated),13%,-5,3%,4%,3%,.
CCc1ccc(-c2cc(C)no2)cc1S(=O)(=O)N1CCN(c2cccc(C)c2C)CC1,2%,-3,1%,-10%,7.9µM*,-8%
Cc1c(Cl)c([N+](=O)[O-])nn1Cc1ccc(C(=O)N/N=C\c2cccc(Br)c2)o1,-5%,-11,-8%,-15%,10µM*,-3%
SMILES,GLP-1R agonist,LDHA inh,p53 reactivator,HEK293 tox,GLP-1R inv ag,ClpP mod
Cc1ccc(S(=O)(=O)N(CC(=O)N/N=C/c2cccc3c2OCCO3)c2ccccc2F)cc1,-4%,10,-1%,-21%,?,22µM*
C=CCNC(=S)Nc1sc2c(c1C(=O)OCC)CC(C)(CC)OC2 (configuration not stated),1%,-3,?,10µM*,-3%,.
Cc1cccc(NC(=O)c2ccc(C(=O)c3ccccc3)o2)c1,4%,-1,6%,8%[0.307 µM],1%[0.307 µM],22µM*
CC(C)NC(=O)C(C)n1cnc2c1c(=O)n(C)c(=O)n2C (configuration not stated),.,1,.,.,.,.
COc1ccc(Br)cc1CNC(=O)CCCc1cn(C)c2ccccc12,5%,-8,-5%,-6%,22µM*,-15%
COc1ccc(CCNC(=O)C2CCC(C(C)(C)C)CC2)cc1OC (configuration not stated),12%,1,-14%,-14%,10µM*,1%
COc1ccc(-c2cc3ccccc3n2CC(O)Cn2nc(C)cc2C)cc1 (configuration not stated),-4%,4,3%,-4%,?,22µM*
Cc1c(Cl)c([N+](=O)[O-])nn1CCCC(=O)N1CCN(c2ccccc2)CC1,-2%,-2,0%,4%,0%,1%
O=C(NCc1ccco1)c1ccc2c(c1)N(Cc1ccccc1)C(=O)c1ccccc1S2=O (configuration not stated),.,-2,.,.,.,.
O=C(COC(=O)C12CC3CC(CC(O)(C3)C1)C2)NCCc1ccc(Cl)cc1,-5%,-4,-2%,20%,-17%,-4%
COc1ccccc1NC(=O)N(Cc1ccccc1)c1ccccn1,1%,-7,7%,13%,7.1µM*,-3%
CN(CC1(C)CCCO1)S(=O)(=O)c1ccc(Cl)c(S(N)(=O)=O)c1 (configuration not stated),-2%,.,.,.,.,.
C=C(C)COc1ccc(-c2n[nH]c(C)c2Oc2ccccc2OC)c(O)c1,-17%,-1,-37%,-8%,7.9µM*,-6%
Cc1c(CCO)c(=O)[nH]n1S(=O)(=O)c1ccccc1,2%,-3,-1%,6%,32%,.
Cc1ccc2[nH]cc(C(c3ccccc3)c3ccc(Cl)s3)c2c1 (configuration not stated),.,2,.,-17%,10µM*,-6%
COc1ccc(-n2nc(C(=O)NCC(=O)Nc3cc(C)ccc3OC)c3ccccc3c2=O)c(OC)c1,10%,-4,0%,-1%,0%,.
